# Pf growth 96h = P. falciparum growth inhibition at 96 hours. P. falciparum luciferase reporter growth, 96 h. Potency, µM (top dose mostly 28.7 µM), without a hit: at the highest dose activity change, negative = inhibition, most hits filed as inhibitors. 320,000 tested, 6.9% active. AID 504834; note: % is set by controls: 0 for no effect and ±100 for the full control effect
#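 P. falciparum expressing integrated firefly luciferase, in erythrocytes at 2% hematocrit, 0.05% parasitemia, incubated with compounds 96 h at 37 C, 5% CO2. Growth inhibition read as loss of luminescence; two-generation exposure targets delayed-death apicoplast inhibitors.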
# AMA1 RON2 block = disrupts binding of P. falciparum AMA1 to RON2 | AlphaScreen AMA1-biotinylated RON2 peptide binding | Potency, µM (highest dose often 58.2 µM), for inactives: top-dose activity change, negative = inhibition, usual class: inhibitors | 360,000 tested, 0.2% active;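 note: 0% = vehicle wells and -100% = peptide control; nearly all actives have a fitted effect of over 45% in size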
#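 AMA1 (3D7) with his tag at 25 nM final met compounds first, then biotinylated RON2 peptide at 25 nM; detection used donor plus acceptor beads, 10 µg/mL apiece, read by AlphaScreen after 30 min at room temperature.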
# NS1 inh = inhibitors of influenza NS1 protein function; Potency, µM (doses to about 46.1 µM), inactives show at the top dose activity, positive = more growth; 270,000 tested, 0.4% active; AID 2326; calls by dose curve; note: actives are rising curves; nearly all actives have a fitted effect of over 50% in size
#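 Compounds were scored for reversing the slow growth caused by influenza A NS1 in S. cerevisiae, measured by optical density at 600 nm. Assay medium contained 2% galactose at pH 6.0; NS1-free yeast of the same strain were the positive control.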
# Pf growth 48h = inhibits P. falciparum growth in the first generation, 48 h; P. falciparum luciferase growth in erythrocytes, 48 h; Potency, µM (highest dose often 28.7 µM), for inactives: at the highest dose activity change, negative = inhibition, usual class: inhibitors; 310,000 tested, 5.9% active; AID 504832; note: % is set by controls: 0 for no effect and ±100 for the full control effect
#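 Growth was read as firefly luciferase luminescence after a 48 h, 37 C, 5% CO2 exposure of compounds to reporter-bearing P. falciparum cultures (0.1% parasitemia, 2% hematocrit final) in Albumax-supplemented RPMI 1640.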
# Sm TGR inh = blocks Schistosoma mansoni thioredoxin glutathione reductase; AID 485364; purified TGR, DTNB reduction, TNB absorbance 405 nm; 360,000 tested, 3% active; Q962Y6; Potency, µM (titrated, usually from 114 µM), inactives show top-dose activity change, negative = inhibition, usual class: inhibitors; note: % is set by controls: 0 for no effect and ±100 for the full control effect; nearly all actives have a fitted effect of over 60% in size
#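 TGR 20 nM + NADPH 100 uM (dispensed conc.), cpd preinc 15 min RT; start with NADPH (500 uM addition) then DTNB (15 mM addition). Kinetic TNB absorbance, 405 nm filter. Four-parameter Hill fit across titration.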
# * hit, by the source's call; ? = inconclusive; · = not tested or not shown; [ ] = another dose, or the depositor's remark. Hits are enriched below; roughly 11% of the tested compounds scored in any of these assays. Unless noted, calls come from the whole dose curve; as a rule, active = well fitted curve in the direction sought with a large enough effect; inconclusive = small, poorly fitted or top-dose-only effect, or another doubt; inactive = no such curve, though single readings can be large; an effect the other way counts as inactive or inconclusive. Potency is the fitted concentration of half-maximal effect.
SMILES,Pf growth 96h,AMA1 RON2 block,NS1 inh,Pf growth 48h,Sm TGR inh
Cc1c(C(=O)N2CCC(C)CC2)c(S(=O)(=O)Nc2cccc(C#N)c2)c(C)n1C,·,·,·,·,-3%
CCNC(=S)N1CCN(S(=O)(=O)c2ccc(C)cc2)CC1,-12%,-11%,-1%,18%,16%
CCOc1cc2[nH]c(=S)n(C(C)C)c(=O)c2cc1OCC,8.3µM*,10%,19%,·,-3%
O=C(O)c1ccc(-c2nc(-c3ccccc3)c(-c3cccs3)[nH]2)cc1,56%,-11%,8%,?,-14%
Cc1csc2nc(COC(=O)c3ccc(NC(=O)c4ccccc4Br)cc3)cc(=O)n12,·,·,·,·,-5%
COc1ccc(S(=O)(=O)Nc2cccc3c2O[C@H](CN(C)CC2CCCCC2)[C@@H](C)CN([C@H](C)CO)C3=O)cc1,·,5%,·,·,·
Cc1cc(=O)[nH]c(N/N=C/c2c(C)nn(-c3ccc(F)cc3)c2Cl)n1,10µM*,4%,·,4.7µM*,-1%
CN(C)S(=O)(=O)c1cccc(NC(=O)COc2cccc(C#N)c2)c1,8%,-11%,0%,22%,7%
OC(C#Cc1ccccn1)c1cccs1 (centres undefined),-13%,-8%,-6%,10µM*,1.4µM*
CCOC(=O)N1CCN(S(=O)(=O)c2ccc(C(=O)N(CCCN(C)C)c3nc4ccc(CC)cc4s3)cc2)CC1,?,-22%,10%,6.6µM*,-2%
Cn1c(N2CCN(c3ccccn3)CC2)nc2c1c(=O)n(Cc1ccc(Cl)cc1)c(=O)n2C,·,6%,13%,12µM*,-10%
O=C(CSc1ccc([N+](=O)[O-])cc1)c1ccccc1,·,0%,·,·,·
COc1ccc(/C=N/NC(=O)c2ccccc2O)cc1Cn1nnc2ccccc21,8%,92%,-14%,-11%,7%
CC(C)CC1(C)N=C(c2ccccc2)C(=S)N1 (centres undefined),3%,16%,-4%,?,9%
C#CCN(C[C@H]1[C@H](OC(=O)NC2CCCC2)[C@H](OC(=O)NC2CCCC2)C[C@@H](C(=O)OC)[C@H]1C(=O)OC)S(=O)(=O)c1ccc(C)cc1,·,-1%,·,·,·
Nc1c(C(=O)Nc2ccccc2Cl)c2ccccn2c1C(=O)c1ccc(Cl)cc1,·,·,·,·,12%
CC12CCC(=O)N1C(C(=O)NNC(=O)c1ccc(Br)cc1)CS2 (centres undefined),-18%,9%[11.6 µM],·,-25%,-7%
O=S(=O)(/N=C(/Sc1ccccc1)c1ccccc1)c1ccccc1,51%,1%,1%,·,1.8µM*
CC(C)(C)c1cc(NC(=O)COC(=O)c2ccc(O)cc2O)n(-c2ccccc2)n1,?,-4%,·,?,?
CSc1cccc(NC(=O)CN(C)S(=O)(=O)c2cnc[nH]2)c1,?,5µM*,9%,26%,16%
Cc1cc(CSc2ccccc2)ccc1NC(=O)c1ccc(CN2CCOCC2)cc1,2.9µM*,0%,9%,-34%,-7%
COc1ccccc1NS(=O)(=O)c1ccc2oc(SCc3ccc(C#N)cc3)nc2c1,9.3µM*,-2%,5%,-24%,9%
O=C(NCc1ccc(F)cc1)c1cc(-c2ccncc2)nc2ccccc12,?,-2%,-20%,3.7µM*,-8%
CN(C)c1ccc(/C=C(\NC(=O)c2ccccc2)C(=O)NCCCN2CCOCC2)cc1,15%,-16%,6%,13%,0%
CCOC(=O)C1(CCCc2ccccc2)CCN(Cc2nccn2CC)CC1,?,6%,-8%,10µM*,2%
SMILES,Pf growth 96h,AMA1 RON2 block,NS1 inh,Pf growth 48h,Sm TGR inh
Cc1c(O)c(CN2CCCCC2)cc2c3c(c(=O)oc12)CCC3,9.3µM*,-5%,8%,10µM*,8%
CCn1nc(C(=O)Nc2nc(-c3ccccn3)cs2)c2ccccc2c1=O,2.6µM*,104%,·,2.3µM*,-7%
CN1C(=O)S/C(=C\c2ccc(-n3cncn3)cc2)C1=O,-16%,0%,-5%,0%,-7%
Cc1ccc(-n2cnc(N)c2C(=O)c2cccc([N+](=O)[O-])c2)cc1,-5%,-16%,0%,50%,-9%
COc1ccc(Cn2nnnc2C(c2ccccc2)N2CCN(C3CCCC3)CC2)cc1 (centres undefined),16%,-4%,-4%,?,2%
COC(=O)[C@@]12CCCCN1[C@H](c1ccc(-c3ccc(C(C)=O)cc3)c(OC)c1)[C@@H]1C(=O)N(C)C(=O)[C@@H]12,?,-6%,·,8.3µM*,?

# Bioassay records from PubChem BioAssay.
